{
  "source": "PubChem BioAssay (NCATS)",
  "note": "Records with an inconclusive call do not appear. A number with no mark means an inactive call. Calls come from the whole dose curve; as a rule, active = well fitted inhibition curve with a large enough effect; inconclusive = small, poorly fitted or top-dose-only effect; inactive = flat fitted curve, though single readings scatter. % is set by controls: 0 for no effect and ±100 for the full control effect.",
  "data": [
    {"biological_target": "Calcium and integrin-binding protein 1 (Homo sapiens) (UniProt Q99828)", "sequence (Q99828 whole entry, looked up)": "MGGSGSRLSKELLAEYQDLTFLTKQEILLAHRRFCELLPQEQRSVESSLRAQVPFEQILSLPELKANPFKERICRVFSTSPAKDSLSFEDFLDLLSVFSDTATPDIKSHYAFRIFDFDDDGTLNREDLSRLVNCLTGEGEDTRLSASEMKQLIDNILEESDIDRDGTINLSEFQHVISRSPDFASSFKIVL", "experiment": "Primary qHTS for Identification of Calcium Integrin Binding Protein 1 (CIB1) Competitor (AID 1508620); note: top concentration of the series differs between compounds", "conditions": "CIB1-GST / FITC-alphaIIb peptide fluorescence polarization; series mostly up to 114 µM; activity change, negative = inhibition: at the top concentration", "procedure,_shortened": "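Fluorescence polarization competition: GST-tagged CIB1 (1 uM final) preincubated with compound 15 min at room temperature, then FITC-labelled alphaIIb peptide (100 nM final) added. After 15 min at room temperature, polarization read at Ex 480/Em 540.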", "units": {"activity change, negative = inhibition": "%"}, "values": [
      {"smiles": "Cc1cc(N[S+](=O)([O-])c2ccc(NC(=O)Cc3ccc(F)c(C(F)(F)F)c3)cc2)no1", "activity change, negative = inhibition": -10.4},
      {"smiles": "COc1cccc(-c2nnc3n2N=C(c2c(OC)cccc2OC)CS3)c1OC", "activity change, negative = inhibition": 2.96},
      {"smiles": "Cc1ccc(-c2ccc(C(C)Nc3nc(-c4ccccc4C(C)C)ncc3C)cc2)cn1", "note": "(configuration not stated)", "activity change, negative = inhibition": 2.57},
      {"smiles": "CC(=O)Nc1sc2c(c1-c1ccc(N[S+](C)(=O)[O-])cc1)CCNC2", "activity change, negative = inhibition": 0.511},
      {"smiles": "CCN(CC)C(=O)COC(=O)c1ccc(S(C)(=O)=O)c([N+](=O)[O-])c1", "activity change, negative = inhibition": -6.92},
      {"smiles": "Cc1ccc(CNc2ccc(N3CCN(C(=O)OC(C)(C)C)CC3)cc2)cc1", "activity change, negative = inhibition": 0.537},
      {"smiles": "CCCCCNc1oc(-c2cccc3ccccc23)nc1C#N", "activity change, negative = inhibition": 2.34},
      {"smiles": "COc1ccc(C(=O)N(Cc2ccco2)Cc2cccs2)c(O)c1", "activity change, negative = inhibition": -9.63},
      {"smiles": "CN(C)c1cccc(-c2ncc(F)c(N3CCC(C(N)=O)CC3)n2)c1", "activity change, negative = inhibition": 3.13},
      {"smiles": "COc1cc(NC(=O)c2cnn3c(C)cc(C)nc23)cc(OC)c1OC", "activity change, negative = inhibition": 1.68},
      {"smiles": "c1cncc(-c2ccc(CNc3nc(C4CCCC4)nc4ccccc34)cc2)c1", "activity change, negative = inhibition": 6.46},
      {"smiles": "CCC(CC)C(=O)NCCc1nc2ccccc2n1CCOc1ccc(C)cc1", "activity change, negative = inhibition": 19.4},
      {"smiles": "Cc1nc(C(C)N(C)c2ncnc3ccc(-c4ccc5c(c4)OCO5)cc23)cs1", "note": "(configuration not stated)", "activity change, negative = inhibition": -3.3},
      {"smiles": "COc1ccc(C2Nc3ccccc3C(=O)N2Cc2ccc3c(c2)OCO3)cc1COc1c(C)cc(NC(C)=O)cc1C", "note": "(configuration not stated)", "activity change, negative = inhibition": -1.89},
      {"smiles": "COc1ccccc1-n1cnc2cc(C(=O)N3CCCCC3)ccc21", "activity change, negative = inhibition": 4.03},
      {"smiles": "COc1ccc(C2=Nn3c(nnc3-c3ccc(OC)cc3)SC2)cc1", "activity change, negative = inhibition": 2.94},
      {"smiles": "Cc1ccsc1CNc1ncnc2ccc(-c3ccc4c(c3)OCO4)cc12", "activity change, negative = inhibition": 7.49}
    ]}
  ]
}
